# According to ChEMBL document CHEMBL3988442, “University of Dundee, Small-Polar-MMV Screening Library” (2021):
# For some of these results: Potency and affinity values are given separately.
# Legend:
# Parameters in all cases: scale not given: direction of the effect not stated beside the values
# [1] = target: Protein translocase subunit SecA (Escherichia coli (strain K12)) (UniProt P10408); test: Assay to Identify E. coli SecA ATPase Inhibitors; type: functional; settings: 30 µM
# [2] = target: T1, Ubiquitin-activating enzyme e1, putative (Leishmania donovani (strain BPK282A1)) (UniProt E9BSI1); test: Leishmania donovani Ubiquitin Activating Enzyme (LdE1); type: functional; settings: 30 µM
# T1 sequence (whole entry): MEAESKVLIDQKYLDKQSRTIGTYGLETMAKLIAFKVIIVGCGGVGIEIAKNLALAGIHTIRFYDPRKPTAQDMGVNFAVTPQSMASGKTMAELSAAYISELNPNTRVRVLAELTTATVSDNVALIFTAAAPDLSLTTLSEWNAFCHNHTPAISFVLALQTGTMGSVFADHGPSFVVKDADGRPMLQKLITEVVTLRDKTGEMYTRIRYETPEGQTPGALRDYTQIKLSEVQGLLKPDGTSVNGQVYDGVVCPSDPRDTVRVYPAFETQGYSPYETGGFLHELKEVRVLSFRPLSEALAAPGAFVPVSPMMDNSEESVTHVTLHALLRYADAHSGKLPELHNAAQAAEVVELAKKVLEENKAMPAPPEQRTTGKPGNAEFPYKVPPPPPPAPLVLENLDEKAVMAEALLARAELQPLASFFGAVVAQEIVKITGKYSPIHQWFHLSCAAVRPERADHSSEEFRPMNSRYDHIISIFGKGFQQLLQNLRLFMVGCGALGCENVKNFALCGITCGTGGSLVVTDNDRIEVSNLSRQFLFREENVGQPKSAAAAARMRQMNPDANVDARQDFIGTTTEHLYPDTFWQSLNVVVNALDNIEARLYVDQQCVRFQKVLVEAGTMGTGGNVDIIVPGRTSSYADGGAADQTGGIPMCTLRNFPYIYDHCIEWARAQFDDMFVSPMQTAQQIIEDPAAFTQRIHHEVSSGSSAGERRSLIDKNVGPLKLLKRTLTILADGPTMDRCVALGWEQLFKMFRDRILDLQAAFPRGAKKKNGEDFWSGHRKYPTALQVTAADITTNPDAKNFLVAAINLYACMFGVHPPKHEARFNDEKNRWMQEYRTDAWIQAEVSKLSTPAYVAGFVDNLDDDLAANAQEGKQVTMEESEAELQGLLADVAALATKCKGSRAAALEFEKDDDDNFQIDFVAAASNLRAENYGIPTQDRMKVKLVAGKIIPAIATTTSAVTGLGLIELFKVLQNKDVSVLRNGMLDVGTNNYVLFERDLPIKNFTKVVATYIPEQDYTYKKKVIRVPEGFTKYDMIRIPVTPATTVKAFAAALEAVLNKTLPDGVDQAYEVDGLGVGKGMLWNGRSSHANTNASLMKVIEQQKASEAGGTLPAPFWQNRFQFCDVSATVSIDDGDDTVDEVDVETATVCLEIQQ
# [3] = target: AMP-activated protein kinase, AMPK (Homo sapiens) (UniProt P54646+O43741+P54619+Q9UGJ0+Q9Y478+Q13131+Q9UGI9); test: AMP-dependent Kinase enzyme assay. An in vitro enzyme assay that detects ADP turnover that is directly proportional to AMPK activity. This uses naive AMPK that is activated during the assay with MK-8722; type: functional; settings: 30 µM
# [4] = target: Sialic acid-binding Ig-like lectin 9 (Homo sapiens) (UniProt Q9Y336); test: Hs-Siglec9 ALPHAscreen SOP 20170721; settings: 10 µM
# Chain of Sialic acid-binding Ig-like lectin 9 (Homo sapiens) (Q9Y336 whole entry): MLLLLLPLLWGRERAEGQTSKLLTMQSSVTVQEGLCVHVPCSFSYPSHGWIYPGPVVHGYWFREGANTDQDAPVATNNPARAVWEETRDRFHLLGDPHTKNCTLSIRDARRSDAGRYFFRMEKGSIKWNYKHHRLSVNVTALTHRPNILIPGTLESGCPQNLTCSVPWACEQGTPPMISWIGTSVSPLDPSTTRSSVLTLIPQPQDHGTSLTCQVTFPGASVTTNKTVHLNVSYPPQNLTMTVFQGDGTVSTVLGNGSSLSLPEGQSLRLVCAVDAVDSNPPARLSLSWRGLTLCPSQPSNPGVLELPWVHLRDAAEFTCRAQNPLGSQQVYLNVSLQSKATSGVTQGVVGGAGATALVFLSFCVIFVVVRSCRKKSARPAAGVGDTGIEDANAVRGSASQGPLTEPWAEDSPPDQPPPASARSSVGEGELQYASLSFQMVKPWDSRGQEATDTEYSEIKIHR
# Trypanosoma cruzi = test: Trypanosoma cruzi phosphomannomutase and mannose-1-phosphate guanylyltransferase assay; type: functional; settings: 10 µM
# [5] = target: T2, Arginase-2, mitochondrial (Homo sapiens) (UniProt P78540); test: in vitro enzyme assay to detect the production of urea directly proportional to the activity of Arginase II; type: functional; settings: 33.3 µM; note: in the data most compounds retested in dose-response had high values
# T2 sequence (whole entry): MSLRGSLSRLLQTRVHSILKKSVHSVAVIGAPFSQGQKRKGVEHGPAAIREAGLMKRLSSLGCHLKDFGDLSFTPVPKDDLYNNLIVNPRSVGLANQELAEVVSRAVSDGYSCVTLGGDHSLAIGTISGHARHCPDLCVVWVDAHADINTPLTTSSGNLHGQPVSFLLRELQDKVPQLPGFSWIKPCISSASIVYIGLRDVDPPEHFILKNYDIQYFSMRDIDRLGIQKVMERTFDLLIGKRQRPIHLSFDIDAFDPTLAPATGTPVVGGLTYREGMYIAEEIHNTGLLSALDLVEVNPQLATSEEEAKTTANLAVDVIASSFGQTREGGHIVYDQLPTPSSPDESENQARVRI
# [6] = target: T3, Proteasome subunit beta (Trypanosoma cruzi) (UniProt O96673); test: Trypanosoma cruzi proteasome chymotrypsin-like activity (TcProtChymo) assay.; note: in the data most compounds retested in dose-response had high values; type: functional; settings: 9.37 µM
# T3 sequence (whole entry): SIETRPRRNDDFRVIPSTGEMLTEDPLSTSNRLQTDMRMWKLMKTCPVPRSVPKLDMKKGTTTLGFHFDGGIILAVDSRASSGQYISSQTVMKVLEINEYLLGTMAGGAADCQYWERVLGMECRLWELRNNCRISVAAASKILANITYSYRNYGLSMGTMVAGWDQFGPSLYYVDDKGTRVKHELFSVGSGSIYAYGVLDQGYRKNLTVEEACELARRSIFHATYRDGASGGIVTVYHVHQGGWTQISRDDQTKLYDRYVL
# Homo sapiens = organism: Homo sapiens; test: To identify inhibition of the IFN signalling (Jak-Stat) pathway via expression of an eGFP reporter gene under the control of an IFN-stimulated response element (ISRE) containing MxA promoter.; type: functional; settings: 30 µM
# [7] = target: T4, Tyrosyl-tRNA synthetase, putative (Trypanosoma cruzi (strain CL Brener)) (UniProt Q4DSP6); test: Trypanosoma cruzi tyrosyl tRNA synthetase (TcYRS) _High Tyrosine SOP; type: functional; settings: 30 µM; note: in the data most compounds retested in dose-response had high values
# T4 sequence (whole entry): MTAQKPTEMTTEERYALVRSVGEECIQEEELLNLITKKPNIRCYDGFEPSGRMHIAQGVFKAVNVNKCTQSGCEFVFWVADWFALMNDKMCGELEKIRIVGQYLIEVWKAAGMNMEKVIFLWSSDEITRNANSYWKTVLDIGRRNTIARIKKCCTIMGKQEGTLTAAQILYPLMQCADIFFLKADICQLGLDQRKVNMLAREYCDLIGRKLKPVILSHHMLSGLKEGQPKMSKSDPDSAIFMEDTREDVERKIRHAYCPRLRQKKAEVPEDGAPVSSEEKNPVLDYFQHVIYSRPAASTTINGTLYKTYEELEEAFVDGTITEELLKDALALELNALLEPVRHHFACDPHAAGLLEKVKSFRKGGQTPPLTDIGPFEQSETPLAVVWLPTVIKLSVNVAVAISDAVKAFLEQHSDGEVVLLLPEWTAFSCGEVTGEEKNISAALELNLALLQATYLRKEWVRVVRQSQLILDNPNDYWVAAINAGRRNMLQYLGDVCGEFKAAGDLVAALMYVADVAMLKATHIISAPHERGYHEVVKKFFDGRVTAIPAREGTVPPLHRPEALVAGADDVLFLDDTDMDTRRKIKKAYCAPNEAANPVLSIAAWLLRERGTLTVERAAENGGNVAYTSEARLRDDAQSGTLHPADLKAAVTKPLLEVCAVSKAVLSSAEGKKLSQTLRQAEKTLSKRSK
# [8] = target: T4, Tyrosyl-tRNA synthetase, putative (Trypanosoma cruzi (strain CL Brener)); test: Trypanosoma cruzi tyrosyl tRNA synthetase (TcYRS) SOP; type: functional; settings: 30 µM
# [9] = target: Chromo domain-containing protein 1 (Saccharomyces cerevisiae (strain ATCC 204508 / S288c) (Baker's yeast)) (UniProt P32657); test: ScCHD-1 Enzyme Inhibition Assay; type: functional; settings: 30 µM; note: in the data most compounds retested in dose-response had high values
# Chain of Chromo domain-containing protein 1 (Saccharomyces cerevisiae (strain ATCC 204508 / S288c) (Baker's yeast)) (P32657 whole entry, the tested form may be a part): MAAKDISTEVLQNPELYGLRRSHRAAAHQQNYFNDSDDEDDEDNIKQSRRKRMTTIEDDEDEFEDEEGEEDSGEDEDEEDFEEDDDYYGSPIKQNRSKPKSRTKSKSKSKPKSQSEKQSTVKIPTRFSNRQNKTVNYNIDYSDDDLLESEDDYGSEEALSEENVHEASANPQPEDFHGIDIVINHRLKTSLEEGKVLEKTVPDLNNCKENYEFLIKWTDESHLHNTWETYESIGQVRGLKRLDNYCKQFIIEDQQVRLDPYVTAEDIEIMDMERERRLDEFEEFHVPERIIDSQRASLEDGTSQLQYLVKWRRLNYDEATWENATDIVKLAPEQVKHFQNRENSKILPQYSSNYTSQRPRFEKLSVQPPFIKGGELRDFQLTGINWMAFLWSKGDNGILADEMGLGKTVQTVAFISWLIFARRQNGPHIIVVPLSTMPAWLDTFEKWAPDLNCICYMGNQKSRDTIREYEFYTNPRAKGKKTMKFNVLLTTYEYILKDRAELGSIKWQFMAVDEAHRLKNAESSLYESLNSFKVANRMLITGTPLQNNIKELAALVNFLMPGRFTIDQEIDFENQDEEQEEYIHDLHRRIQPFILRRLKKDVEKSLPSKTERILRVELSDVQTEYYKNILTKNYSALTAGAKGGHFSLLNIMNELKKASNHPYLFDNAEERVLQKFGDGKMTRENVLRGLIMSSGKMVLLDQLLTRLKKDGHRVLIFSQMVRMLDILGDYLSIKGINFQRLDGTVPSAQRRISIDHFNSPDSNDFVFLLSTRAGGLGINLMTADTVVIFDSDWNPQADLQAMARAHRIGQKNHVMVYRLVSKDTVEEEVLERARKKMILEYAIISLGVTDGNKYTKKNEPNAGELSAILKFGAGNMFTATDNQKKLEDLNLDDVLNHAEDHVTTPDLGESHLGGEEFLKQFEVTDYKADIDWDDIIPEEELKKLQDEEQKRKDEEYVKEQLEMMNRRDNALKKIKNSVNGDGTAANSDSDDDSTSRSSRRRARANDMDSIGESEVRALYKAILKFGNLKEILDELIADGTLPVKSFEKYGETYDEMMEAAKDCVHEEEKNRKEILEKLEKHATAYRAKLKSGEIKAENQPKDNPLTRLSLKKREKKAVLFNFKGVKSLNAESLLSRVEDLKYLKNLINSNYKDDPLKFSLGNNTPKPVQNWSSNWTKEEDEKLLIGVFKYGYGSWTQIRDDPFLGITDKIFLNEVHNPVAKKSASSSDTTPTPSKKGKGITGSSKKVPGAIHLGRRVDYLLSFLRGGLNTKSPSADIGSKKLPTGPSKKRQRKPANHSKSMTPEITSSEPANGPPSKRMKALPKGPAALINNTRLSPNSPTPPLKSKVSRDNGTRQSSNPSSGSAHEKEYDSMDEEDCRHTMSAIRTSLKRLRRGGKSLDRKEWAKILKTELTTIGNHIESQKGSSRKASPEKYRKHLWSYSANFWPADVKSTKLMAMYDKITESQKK
# Chain of Protein translocase subunit SecA (Escherichia coli (strain K12)) (P10408 whole entry): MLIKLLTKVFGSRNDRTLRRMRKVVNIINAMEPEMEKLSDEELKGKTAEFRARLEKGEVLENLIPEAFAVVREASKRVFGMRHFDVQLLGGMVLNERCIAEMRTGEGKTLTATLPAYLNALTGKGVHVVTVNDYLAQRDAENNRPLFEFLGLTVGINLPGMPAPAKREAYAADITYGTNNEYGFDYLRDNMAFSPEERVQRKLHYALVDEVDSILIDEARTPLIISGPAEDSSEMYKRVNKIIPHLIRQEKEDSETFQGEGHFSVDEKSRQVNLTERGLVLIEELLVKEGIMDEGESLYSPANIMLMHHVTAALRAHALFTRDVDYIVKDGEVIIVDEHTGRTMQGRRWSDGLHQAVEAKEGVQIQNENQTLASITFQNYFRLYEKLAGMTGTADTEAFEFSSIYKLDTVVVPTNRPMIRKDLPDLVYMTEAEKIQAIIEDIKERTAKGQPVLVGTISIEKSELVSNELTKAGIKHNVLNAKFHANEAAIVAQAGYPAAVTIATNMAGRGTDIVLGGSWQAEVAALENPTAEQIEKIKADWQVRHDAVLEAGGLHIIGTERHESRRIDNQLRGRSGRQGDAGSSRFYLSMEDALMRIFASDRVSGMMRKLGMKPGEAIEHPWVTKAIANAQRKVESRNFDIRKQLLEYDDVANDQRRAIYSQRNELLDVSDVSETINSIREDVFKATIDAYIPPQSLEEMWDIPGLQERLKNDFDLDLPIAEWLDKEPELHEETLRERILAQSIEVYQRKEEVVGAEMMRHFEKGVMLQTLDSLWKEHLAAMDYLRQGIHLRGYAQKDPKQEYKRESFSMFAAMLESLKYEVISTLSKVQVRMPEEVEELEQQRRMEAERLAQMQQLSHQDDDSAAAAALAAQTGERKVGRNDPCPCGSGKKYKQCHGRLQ
Compound,Percent Effect [1],Percent Effect [2],Percent Effect [3],Percent Effect [4],Percent Effect (Trypanosoma cruzi),Percent Effect [5],Percent Effect [6],Percent Effect (Homo sapiens),Percent Effect [7],Percent Effect [8],Percent Effect [9]
CC1=N[C@@]2(CC[C@@H]3CN(Cc4ccccc4F)C[C@@H]32)C(=O)N1CC1CC1,-5%,0%,5.98%,-2.03%,-0.195%,-2.5%,2.96%,11.1%,4.95%,3.66%,1.49%
CN1C(=O)CC(C(=O)O)C12CCN(Cc1ccc(Cl)cc1F)CC2 (stereo not given),-2.86%,10.7%,-8%,3.22%,-0.487%,2.6%,10.1%,10.2%,6.01%,21%,-6.2%
CC(C)n1ncc2c1NC(=O)CC21C(=O)Nc2c(Cl)cccc21 (stereo not given),-1.42%,-1.33%,3.7%,7%,-0.393%,-6.87%,0.185%,34%,1.06%,2.56%,-2%
Cc1nc(CN2CCN(C(=O)c3sccc3C3CC3)CC2)cs1,-2.84%,0%,8.03%,9.39%,-0.49%,3.16%,3.48%,-10.3%,-2.86%,-2.35%,-13.7%
Cc1ccc(CN2C[C@@H]3COC[C@@H](NS(C)(=O)=O)[C@@H]3C2)o1,-1.26%,2.67%,-0.569%,-2.48%,8.69%,-54.7%,12.5%,-3.72%,1.04%,17.5%,-8.24%
Cc1nnc(NCc2cccnc2N(C)C)c(C#N)c1C,-0.868%,-5.41%,-22.1%,9.49%,2.88%,-4.25%,-2.87%,6.79%,2.97%,6.1%,0.273%
CN(C)C(=O)N1CCN(C(=O)CCc2ccccc2)[C@H]2CS(=O)(=O)C[C@H]21,-0.417%,5.41%,-5.99%,6.47%,4.44%,-2.86%,15.3%,23.4%,8.99%,9.76%,-2.21%
Cn1cc(-c2cnc(N3CCOCC3)nc2)cc1C(=O)N1CCOCC1,-2.41%,13.3%,7.42%,1.64%,-0.984%,2.56%,1.32%,23.2%,6.38%,14.1%,-9.55%
CNS(=O)(=O)Cc1ccc(CNC(=O)c2ccc(C)[nH]c2=O)cc1,-4.48%,28.6%,-2.88%,7.58%,6.37%,-1.07%,5.91%,-2.15%,10.7%,26.8%,-6.56%
COc1ccc(OC)c(CNCCc2cc(F)cc3c2OCOC3)c1,-5.17%,-6.94%,-9.7%,2.47%,4.57%,-3.09%,7.19%,4.72%,2.1%,2.56%,-2.06%
O=C(Nc1ccnc(OC2CCOC2)c1)c1cc(F)ccc1F (stereo not given),-5.45%,-1.39%,2.94%,5.39%,-1.65%,-2.65%,11.6%,2.19%,-5.26%,-10.3%,9.81%
Cc1ccc(-c2csc(N)c2C#N)cc1,-0.493%,6.67%,-1.04%,11.3%,-3.34%,-4.05%,13.1%,28%,-6.35%,-12.8%,2.72%
C[S+]([O-])CCCNC(=O)c1cc(Br)c2c(c1)OCCO2 (stereo not given),-5.04%,10.7%,-5.08%,28.9%,5.55%,48.4%,2.62%,8.03%,2.73%,13.6%,-7.44%
CN(Cc1cn2c(n1)CN(C1CCOC1)CC2)Cc1ccco1 (stereo not given),0.0628%,5.33%,0.778%,1.26%,5.99%,-58.2%,16.1%,15.2%,6.25%,20%,-10.2%
CCOC(=O)c1sc2ccsc2c1CNC(=O)C(C)(C)C#N,-2.65%,0%,8.08%,1.84%,1.76%,-5.73%,-5.57%,13.9%,5.94%,11%,14.5%
Cc1ccc(CC(=O)N2CCCC(c3nc(C)cs3)C2)cn1 (stereo not given),-5.58%,-2.7%,-3.92%,13.4%,-0.0929%,-0.554%,0.539%,-13.1%,0.99%,-6.1%,7.44%
CN(CCN1CCCCC1)C(=O)c1cc(CN2CCOCC2)on1,-2.82%,8.22%,-18.2%,-4.57%,2.74%,1.82%,21.8%,-8.25%,7.53%,20%,-3.28%
CC(=O)N1CCCC(Cc2cncc(Br)c2)CC1 (stereo not given),-8.44%,12.2%,-0.231%,1.66%,2.77%,-2.09%,16.4%,24.7%,5.38%,6.49%,-26.1%
COCC1c2c(cnn2CC2CC2)CCN1Cc1nccs1 (stereo not given),-2.49%,13.3%,-1.8%,5.98%,-4.05%,-26%,12.1%,-5.9%,4.17%,20%,-6.08%
CC1CCCN(C(=O)c2csc(S(N)(=O)=O)c2)CC1 (stereo not given),-6.52%,2.7%,1.27%,-1.52%,-6.75%,0.248%,-0.944%,-3.67%,4.3%,6.17%,-0.416%
